Measurements: PubChem BioAssay (NCI)
Compounds without any hit were thinned out: in the full panel of roughly 83,000, 20% have a hit.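 Cell lines were cultured in 96-well plates, exposed to a single compound concentration, and assessed for percent growth 48 hours later.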 Activity calls are given as the source filed them. Rule for the calls: active = growth percent below 10; inactive = the rest.

What was measured:
Experiment in all cases: NCI-60 one-dose screen, 48 h (100 = growth as untreated, 0 = no growth, -100 = all killed)
HCT-15 colon = conditions: 10 µM unless noted
HT29 colon = conditions: 10 µM unless noted
SNB-75 CNS = conditions: 10 µM unless noted
SNB-19 CNS = conditions: 10 µM unless noted
U251 CNS = conditions: 10 µM unless noted
PC-3 prostate = conditions: 10 µM unless noted
SK-MEL-5 melanoma = conditions: 10 µM unless noted
UACC-62 melanoma = conditions: 10 µM unless noted
LOX IMVI melanoma = conditions: 10 µM
SK-MEL-28 melanoma = conditions: 10 µM unless noted

Measured: growth

COC(=O)c1cccc([N+](=O)[O-])c1
inactive: HCT-15 colon 105% | HT29 colon 101% | SNB-75 CNS 120% | SNB-19 CNS 98.6% | U251 CNS 97.4% | PC-3 prostate 97.4% | SK-MEL-5 melanoma 98.9% | UACC-62 melanoma 98.7% | LOX IMVI melanoma 100% | SK-MEL-28 melanoma 102%

CN(C)c1ccc2nc3ccc(=[N+](C)C)cc-3oc2c1
inactive: HCT-15 colon 33.3% | HT29 colon 33.2% | SNB-75 CNS 71.3% | SNB-19 CNS 14.2% | PC-3 prostate 11.4% | SK-MEL-5 melanoma 23.5% | UACC-62 melanoma 39.5% | LOX IMVI melanoma 12.2% | SK-MEL-28 melanoma 66.6%
active: U251 CNS -29.1%

CC(=O)Nc1ccc(C(=O)c2ccc(S(=O)(=O)Nc3ccccc3)cc2)cc1
inactive: HCT-15 colon 104% | HT29 colon 96.7% | SNB-75 CNS 78.1% | SNB-19 CNS 80.3% | U251 CNS 91.9% | PC-3 prostate 87.2% | SK-MEL-5 melanoma 89.8% | UACC-62 melanoma 83.1% | LOX IMVI melanoma 91.6% | SK-MEL-28 melanoma 114%

C1=NCCc2ccccc21
inactive: HCT-15 colon 107% | HT29 colon 117% | SNB-75 CNS 76.4% | SNB-19 CNS 109% | U251 CNS 92.9% | PC-3 prostate 87.7% | SK-MEL-5 melanoma 95.3% | UACC-62 melanoma 114% | LOX IMVI melanoma 100% | SK-MEL-28 melanoma 110%

Cc1ccccc1CC(N)C(=O)O (stereo not drawn)
inactive: HCT-15 colon 117% | HT29 colon 107% | SNB-75 CNS 91.4% | SNB-19 CNS 108% | U251 CNS 102% | PC-3 prostate 90.4% | SK-MEL-5 melanoma 117% | UACC-62 melanoma 103% | LOX IMVI melanoma 106% | SK-MEL-28 melanoma 115%

CC1(C)CCC(C)(C)NC(=S)N1
inactive: HCT-15 colon 98.7% | HT29 colon 107% | SNB-75 CNS 105% | SNB-19 CNS 102% | U251 CNS 104% | PC-3 prostate 100% | SK-MEL-5 melanoma 105% | UACC-62 melanoma 105% | LOX IMVI melanoma 96.1% | SK-MEL-28 melanoma 109%

Cc1cc(C(=O)NN)c(C#N)c(=O)[nH]1
inactive: HCT-15 colon 105% | HT29 colon 124% | SNB-75 CNS 84.6% | SNB-19 CNS 95.3% | U251 CNS 104% | PC-3 prostate 91.1% | SK-MEL-5 melanoma 95.7% | UACC-62 melanoma 89.8% | LOX IMVI melanoma 97.7% | SK-MEL-28 melanoma 91.8%

CC1CCC(C)(C)c2ccccc21 (stereo not drawn)
inactive: HCT-15 colon 101% | HT29 colon 103% | SNB-75 CNS 82.9% | SNB-19 CNS 103% | U251 CNS 99.2% | PC-3 prostate 93.5% | SK-MEL-5 melanoma 95.8% | UACC-62 melanoma 103% | LOX IMVI melanoma 98.6% | SK-MEL-28 melanoma 97.3%

O=C(O)Cc1ccc(Cl)cc1
inactive: HCT-15 colon 112% | HT29 colon 107% | SNB-75 CNS 102% | SNB-19 CNS 108% | U251 CNS 104% | PC-3 prostate 85.7% | SK-MEL-5 melanoma 114% | UACC-62 melanoma 110% | LOX IMVI melanoma 103% | SK-MEL-28 melanoma 132%

COC1C(=O)CCC2(CO2)C1(O)C1(C)OC1CCC(C)C (stereo not drawn)
inactive: HCT-15 colon 56.4% | HT29 colon 60.3% | SNB-75 CNS 77.5% | SNB-19 CNS 51.5% | U251 CNS 42.3% | PC-3 prostate 74.6% | SK-MEL-5 melanoma 64.6% | UACC-62 melanoma 70.4% | LOX IMVI melanoma 50.3%

CC(=O)c1cccc(NS(=O)(=O)c2ccc(C)cc2)c1
inactive: HCT-15 colon 43.2% | HT29 colon 30.2% | SNB-75 CNS 61.9% | SNB-19 CNS 90% | U251 CNS 61.2% | PC-3 prostate 78.9% | SK-MEL-5 melanoma 60.2% | UACC-62 melanoma 84.4% | LOX IMVI melanoma 66.5% | SK-MEL-28 melanoma 78.5%

CCN(CC)CCN1CNC(=S)NC1
inactive: HCT-15 colon 106% | HT29 colon 104% | SNB-75 CNS 107% | SNB-19 CNS 104% | U251 CNS 105% | PC-3 prostate 101% | SK-MEL-5 melanoma 104% | UACC-62 melanoma 105% | LOX IMVI melanoma 95.8% | SK-MEL-28 melanoma 114%

c1ccc(-c2ccc3ccccc3c2)cc1
inactive: HCT-15 colon 107% | HT29 colon 80.8% | SNB-75 CNS 107% | SNB-19 CNS 100% | U251 CNS 92.7% | PC-3 prostate 90.8% | SK-MEL-5 melanoma 96.4% | UACC-62 melanoma 95.4% | LOX IMVI melanoma 95.7% | SK-MEL-28 melanoma 107%

CC1CCC(C(C)(C)[N+](C)(C)C)CC1 (stereo not drawn)
inactive: HCT-15 colon 98.1% | HT29 colon 97.8% | SNB-75 CNS 89% | SNB-19 CNS 101% | U251 CNS 96.6% | PC-3 prostate 96.9% | SK-MEL-5 melanoma 103% | UACC-62 melanoma 104% | LOX IMVI melanoma 102%

CCCCCC(=O)OCCC1CCCCC1
inactive: HCT-15 colon 107% | HT29 colon 101% | SNB-75 CNS 89.1% | SNB-19 CNS 112% | U251 CNS 96% | PC-3 prostate 98.7% | SK-MEL-5 melanoma 100% | UACC-62 melanoma 104% | LOX IMVI melanoma 98.6% | SK-MEL-28 melanoma 105%
